Sfp inh: inhibitors of Bacillus subtilis Sfp phosphopantetheinyl transferase. Q9F4F7. Biochemical Sfp PPTase activity, qHTS. Potency, µM, usual class: inhibitors. 3.5% of 310,000 active. AID 1490;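 note: the enzyme is Sfp with the accession as filed and its product quenches rhodamine fluorescence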
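After 15 min at room temperature with compound, 15 nM Sfp received 5 uM rhodamine-CoA plus 12.5 uM BHQ-2-ybbR (50 mM Hepes pH 7.6, 10 mM MgCl2). Rate came from the fluorescence difference over 30 min, ex 525/em 598 nm.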
BAZ2B inh: blocks human BAZ2B | 4.4% of 360,000 active | Q9UIF8 | Potency, µM (doses to about 114 µM), most hits filed as inhibitors | AID 504333 | AlphaScreen BAZ2B-H3K14Ac peptide displacement; note: nearly all actives have a fitted effect of over 60% in size
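Multi-concentration screen (max 110 uM) measuring displacement of acetylated histone H3 peptide from BAZ2B by AlphaScreen, using 50 nM protein, 50 nM peptide and 10 ug/mL streptavidin donor plus Ni-chelate acceptor beads.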
JMJD2A Tudor: JMJD2A Tudor domain (human) inhibition | O75164 | AlphaScreen JMJD2A-Tudor / H3K4me3 peptide binding | Potency, µM (titrated, usually from 114 µM), usual class: inhibitors | 4.4% of 390,000 active; note: nearly all actives have a fitted effect of over 50% in size
G9a inh: blocks human histone lysine methyltransferase G9a | AID 504332 | Potency, µM (series often up to 102 µM), hits mostly inhibitors | 8.8% of 350,000 active | G9a H3K9 monomethylation, AlphaScreen, 2 h; note: nearly all actives have a fitted effect of over 75% in size
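Using a bead-based AlphaScreen, monomethylated H3K9 product from 2 h room-temperature reactions (G9a 20 nM, peptide 500 nM, SAM 20 uM) was detected with 0.5 ug/mL rabbit anti-H3K9me1 antibody.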
HP1b chromo inh: HP1-beta chromodomain-methylated histone interaction inhibition; P83916; AlphaScreen HP1-beta / biotin-H3K9me3 peptide binding; Potency, µM (top dose mostly 114 µM), actives largely listed as inhibitors; 0.56% of 390,000 active; note: nearly all actives have a fitted effect of over 70% in size
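HP1-beta protein (50 nM final) preincubated 30 min at room temperature with biotinylated H3(1-18)K9me3 peptide (50 nM) in PBS pH 7.4, 0.01% Tween-20, then compound added for 30 min. AlphaScreen streptavidin donor/nickel chelate acceptor beads (10 ug/mL final), 30 min dark, luminescence read.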
Of the large screens only hits and unclear results are named; the others gave an inactive call. This is a sample that favours compounds with a hit; in the whole collection about 12% have one here. Calls come from the whole dose curve; as a rule, active = well fitted curve in the direction sought with a large enough effect; inconclusive = small, poorly fitted or top-dose-only effect, or another doubt; inactive = no such curve, though single readings can be large; an effect the other way counts as inactive or inconclusive.

COc1cc(OC)cc(-c2nnc3n2N=C(c2ccc(OC)cc2OC)CS3)c1	Sfp inh 56µM, JMJD2A Tudor inconclusive (no result: BAZ2B inh, G9a inh, HP1b chromo inh)
CC(C)=N/N=C(\N)SCc1ccccc1	BAZ2B inh 79µM, G9a inh 7.9µM
O=S(=O)(/C=C/c1ccccc1)N1CCN(c2nc(-c3cccnc3)nc3ccccc23)CC1	BAZ2B inh inconclusive
COc1ccc(N(C(=O)/C=C/C(=O)Nc2cc(C)on2)C(C(=O)NC2CCCC2)c2ccccc2C)cc1 (centres undefined)	none
Cc1c(C(O)CN2CCN(Cc3ccc4c(c3)OCO4)CC2)c2ccccc2n1C (centres undefined)	BAZ2B inh inconclusive, JMJD2A Tudor 56µM, G9a inh inconclusive
Cc1occc1-c1nnc(-c2cc([N+](=O)[O-])cc([N+](=O)[O-])c2)o1	Sfp inh inconclusive, BAZ2B inh inconclusive, G9a inh 31.6µM
CCCOc1ccc([C@@H]2C3CN(C(=O)OCC)CC=C3C(C#N)=C(N)C2(C#N)C#N)cc1OC (some centres undefined)	G9a inh inconclusive
CCOc1cc(C(=S)N2CCOCC2)ccc1OS(=O)(=O)c1ccc(C)cc1	G9a inh 35µM
C=CCNC(=O)/C(C#N)=C/c1c(N2CCN(c3ccc(OC)cc3)CC2)nc2c(C)cccn2c1=O	BAZ2B inh inconclusive, JMJD2A Tudor 25µM, HP1b chromo inh inconclusive
CC1CCCN(C(c2ccccc2)c2sc3ncnn3c2O)C1 (centres undefined)	none (no result: G9a inh)
CC(C)[C@H](N)C(=O)NC[C@H]1CC[C@H](C(=O)N[C@@H](Cc2ccccc2)C(=O)O)CC1	none
COc1ccc(N2CCN(CC(=O)Nc3ccc(SC(F)F)cc3)CC2)cc1	BAZ2B inh 39.8µM, JMJD2A Tudor inconclusive, G9a inh inconclusive
CN(C)CCN(C(=O)c1ccc2ccccc2c1)c1nc2ccc(F)cc2s1	JMJD2A Tudor inconclusive, G9a inh 45µM
Cc1oc(-c2ccc(Cl)cc2)cc1C(=O)NC1CCN(Cc2ccccc2)CC1	none
O=C(CSc1ccc2c(c1)OCCO2)NC(=O)NC1CCCC1	HP1b chromo inh inconclusive
CCOc1ccccc1Nc1nc(-c2sc(NC(=O)c3ccccc3)nc2C)cs1	BAZ2B inh inconclusive, G9a inh 32µM (no result: JMJD2A Tudor, HP1b chromo inh)
C=CCNc1nc(-c2cc3ccccc3o2)cs1	Sfp inh inconclusive, BAZ2B inh inconclusive, G9a inh 11.2µM
CCCC1C2CN(C(C)=O)CC=C2C(C#N)=C(N)C1(C#N)C#N (centres undefined)	G9a inh 14µM
CCOc1ccc(C(=O)Nc2cc(S(=O)(=O)Nc3ccccc3Cl)ccc2N2CCOCC2)cc1	none
Cc1cc(Cl)c(C)c(S(=O)(=O)Oc2ccccc2NC(=O)CCC(=O)O)c1Cl	none (no result: Sfp inh)
OCCOCCNc1ncnc2c1c(-c1ccccc1)cn2-c1ccccc1	none
CCC(=O)N/N=C/c1ccc(-c2ccc(Cl)cc2)o1	none
COc1ccc(-c2ccc(C(C)=O)cc2)cc1C1C2C=CCCC2(C)C(=O)N1Cc1ccccc1 (centres undefined)	Sfp inh 45µM, JMJD2A Tudor inconclusive (no result: BAZ2B inh, G9a inh)
O=C(CN1CCC(O)(c2ccc3c(c2)OCO3)CC1)NC1CCCCC1	G9a inh inconclusive
O=C(N/N=C/c1cc([N+](=O)[O-])ccc1O)C1C2CCCCC21 (centres undefined)	BAZ2B inh 45µM, G9a inh inconclusive (no result: JMJD2A Tudor, HP1b chromo inh)
O=C(NCc1ccc(OC(F)(F)F)cc1)C1CCC(=O)N(C2CC2)C1 (centres undefined)	none (no result: G9a inh)
Oc1ccc(/C=N/Nc2ccc(C(F)(F)F)cn2)c(O)c1	BAZ2B inh 28.2µM (no result: JMJD2A Tudor, HP1b chromo inh)
COc1ccc(C(N)c2nccc3cc(OC)c(OC)cc23)cc1OC (centres undefined)	BAZ2B inh 14µM, JMJD2A Tudor 56µM (no result: G9a inh)
O=C(NC(=S)N1CCc2ccccc21)c1ccccc1	BAZ2B inh inconclusive, JMJD2A Tudor inconclusive, G9a inh 45µM
Cc1c(C)c2cc(Cl)c(OCc3nn[nH]n3)cc2oc1=O	Sfp inh 79.4µM, BAZ2B inh inconclusive, G9a inh inconclusive
CCOC(=O)c1c(-c2cccs2)csc1NC(=O)CN1CCOCC1	none
COn1c(SCc2cccnc2)nc2ccccc2c1=O	none
Cc1ccc(NC(=O)CN(C)CC(=O)Nc2ccccc2C#N)cc1	G9a inh inconclusive
Cc1ccc(S(=O)(=O)N2CCC(=O)N(CCOC(=O)Nc3cc(C)cc(C)c3)CC2)cc1	none
CCC(C)(C)n1nnnc1C(c1ccc(OC)cc1)N1CCN(C(=O)c2ccco2)CC1 (centres undefined)	JMJD2A Tudor inconclusive
